Screening results from PubChem.
A selection: hits, their analogues and other compounds. The true share with any hit is near 1.8%.
S1P2 agonist: S1P2 receptor agonists, primary screen, cell-based; Sphingosine 1-phosphate receptor 2 (Homo sapiens), O95136; S1P2-expressing cell line, agonist reporter read-out; activation, % at 4.5 µM; actives 0.46% (n = 97,000); in the data active means activation above about 16%;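 further: 0% = vehicle low control and 100% = maximal reference agonist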
Target sequence (O95136 whole entry, looked up): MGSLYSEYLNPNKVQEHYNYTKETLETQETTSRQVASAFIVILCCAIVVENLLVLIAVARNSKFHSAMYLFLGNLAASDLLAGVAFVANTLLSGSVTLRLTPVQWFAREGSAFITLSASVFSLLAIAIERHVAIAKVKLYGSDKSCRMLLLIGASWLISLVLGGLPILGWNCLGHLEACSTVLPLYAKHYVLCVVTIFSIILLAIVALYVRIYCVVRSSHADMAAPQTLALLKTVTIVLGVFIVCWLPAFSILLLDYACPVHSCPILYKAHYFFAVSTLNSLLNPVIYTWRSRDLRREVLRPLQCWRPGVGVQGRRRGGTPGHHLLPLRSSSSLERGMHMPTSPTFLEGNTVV
GALR2 agonist: GALR2 receptor agonists, primary screen, cell-based. Galanin receptor type 2 (Homo sapiens), O43603. GALR2-expressing cells, agonist activation read-out. activation, % (concentration not given with the values). actives 0.48% (n = 140,000); in the data active means activation above about 5%, passing the limit was not always enough;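 further: 0% = vehicle buffer wells and 100% = reference agonist at full effect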
MRP1 act: H69AR viability gain despite doxorubicin, primary screen, MRP-1 activator project, H69AR cells, CellTiter-Glo | viability increase, % at 10 µM | viability rescue | actives 0.61% (n = 140,000);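 active means viability gain under doxorubicin at or above a set limit, the compound median plus 3 SD, cut at about 4.7% in these data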;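 further: MRP-1 overexpressing cells given doxorubicin 25 µM after compound pretreatment; 18-22 h compound pretreatment then 72 h with doxorubicin before readout; 0% = doxorubicin-only wells and 100% = vehicle-treated cells without doxorubicin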
GALR2 blocker: GALR2 antagonists in receptor-expressing cells, primary screen; inhibition, % at 4 µM; antagonist mode; Galanin receptor type 2 (Homo sapiens), O43603; AID 828, 2007; actives 0.39% (n = 140,000); in the data active means inhibition above about 27%;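 further: cells stimulated with galanin 1-16 at roughly its EC80; 0% = agonist challenge control and 100% = basal control without agonist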
S1P2 antag: human S1P2 receptor antagonists, primary screen, cell-based. cell-based S1P2 antagonist assay, inhibition at 5 uM. inhibition, % at 5 µM. actives 0.21% (n = 97,000). AID 736, 2007; in the data active means inhibition above about 45%;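 further: CRE beta-lactamase reporter cells expressing human S1P2 stimulated with S1P; 0% = agonist at EC80 alone and 100% = agonist plus reference antagonist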
MRP resist rev: reversal of MRP1-mediated doxorubicin resistance, primary screen, H69AR cells, doxorubicin co-treatment | differential viability (reversal), % at 10 µM | H69AR cells + 2 uM doxorubicin, CellTiter-Glo, 72 h | actives 0.04% (n = 85,000);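 active means viability drop by adding the cancer drug above about 55%, with treated viability meeting a 40% cutoff, limit read from the data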;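 further: viability without doxorubicin minus viability with 2 µM doxorubicin for each compound; larger differential means the compound sensitizes cells more to doxorubicin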
* hit, by the source's call; x = no result shown.

SMILES | S1P2 agonist | GALR2 agonist | MRP1 act | GALR2 blocker | S1P2 antag | MRP resist rev
Cn1c(-c2c(N)n(C3CCCC3)c3nc4ccccc4nc23)nc2ccccc21 | -15 | 0 | -3 | 21 | 93* | -12
O=C(c1ccc(-c2cccc(Cl)c2)o1)N1CCN(c2ccc([N+](=O)[O-])cc2)CC1 | x | 0 | 4.7* | -9 | x | x
CCOc1ccc(/C=C/[N+](=O)[O-])c2ccccc12 | 0 | -3 | -5 | 5 | 2 | x
CCOC(=O)c1c(C)n(C)c2ccc(OCC(O)CN(CC)CC)cc12 (stereo not drawn) | -5 | -2 | -4 | 13 | 11 | -7
CCOc1ccc(N2C(=O)CC(N3CCC(O)(c4ccc(Br)cc4)CC3)C2=O)cc1 (stereo not drawn) | -7 | -2 | 0 | 4 | 20 | -2
COC(=O)N/N=C/c1ccc(-c2cc(Cl)cc(Cl)c2)o1 | x | 1 | 8.5* | 1 | x | x
Cc1cc(C)n(-c2nc3ccccc3nc2Nc2ccc3c(c2)OCO3)n1 | x | 0 | 4 | 4 | x | 10
CC(C)CC(=O)NC(=S)Nc1ccc(NC(=O)c2ccco2)cc1 | x | 0 | -1 | 5 | x | x
Nc1c(C(=O)NCCN2CCOCC2)c2nc3ccccc3nc2n1CCc1ccccc1F | 45* | 5.3* | -6 | -19 | -38 | -20
COc1cccc(Nc2nc3ccccc3nc2-n2nc(C)cc2C)c1 | 38* | 23* | 5.6* | -1 | -48 | -2
CCCCCOc1ccc(CSc2ncn[nH]2)cc1 | -3 | -2 | 6.3* | 0 | -4 | 18
CCCCCCc1cc2cc(C(=O)Nc3ccccc3)c(=O)oc2cc1O | x | 0 | -5 | -7 | x | x
Nc1nc2nc(-c3ccc(Cl)cc3)cc(C(F)(F)F)n2n1 | -5 | 1 | 0 | 1 | -5 | -4
Cc1cccc(CC2S/C(=N/c3ccccn3)NC2=O)c1 (stereo not drawn) | -7 | -1 | 10* | 13 | -11 | -11
Cc1ccc(S(=O)(=O)NC(=O)c2cc(C)n(-c3cc(S(=O)(=O)N4CCOCC4)ccc3N3CCCC3)c2C)cc1 | -1 | -2 | 5.0* | -7 | -4 | x
COc1ccc(C2C=C(c3ccc(Cl)cc3)Nc3nc(NC(C)=O)nn32)cc1 (stereo not drawn) | -11 | -2 | -3 | 22 | 21 | 2
Cc1sc2nc(SCC(=O)NCc3ccco3)[nH]c(=O)c2c1C | x | -4 | 0 | 9 | x | 11
CCn1cnc2sc(C(=O)N3CCN(c4ccc(OC)cc4)CC3)c(C)c2c1=O | -8 | -2 | -1 | -6 | 2 | 20
CCCn1c(OC)nc2c1c(=O)n(C)c(=O)n2C | x | -3 | -3 | 7 | x | 4
COc1ccc(/C=N/Nc2cc(OC)ncn2)cc1 | x | -1 | 5.4* | -2 | x | x
C=CCn1c(COc2ccc(Cl)cc2)nnc1SCC(=O)N/N=C/c1cccc(O)c1 | -3 | -1 | 3 | -5 | 14 | x
Cc1ccc(/C(=N\O)c2oc3c(C)c4oc(=O)cc(C)c4cc3c2C)cc1 | 8 | -1 | -7 | -1 | -35 | -5
O=C(c1ccccc1Sc1ccc([N+](=O)[O-])cc1)N1CCCCC1 | x | 0 | -2 | 5 | x | x
CN(c1ccc(OCC(=O)OCC(=O)Nc2ccccc2F)cc1)S(=O)(=O)c1cccs1 | x | 0 | 0 | 3 | x | x
O=C(Nc1ccc(N2CCCC2)c(Cl)c1)c1ccco1 | x | -1 | 4.9* | 6 | x | 9
SMILES | S1P2 agonist | GALR2 agonist | MRP1 act | GALR2 blocker | S1P2 antag | MRP resist rev
CN1/C(=C\C(=O)c2ccco2)C(C)(C)c2ccccc21 | 18* | 4 | -3 | 6 | 16 | -7
CCC(C)(C)NC(=O)c1ccc2c(c1)S(=O)(=O)c1ccccc1C2=O | 23* | 1 | -2 | -19 | -41 | x
CCCC(=O)Nc1ccc(N2CCN(C(=O)c3ccccc3C)CC2)cc1 | -6 | -1 | -4 | 33* | 6 | 5
O=C(CCN1C(=O)/C(=C/c2cccc(Br)c2)SC1=S)NNC(=O)c1cccnc1 | -2 | -2 | 2 | -4 | 6 | x
COc1cc2c(cc1OC)-c1cc(NC3CC3)nc(=O)n1CC2 | 15 | -1 | -2 | -8 | -19 | 12
O=C1OC(Nc2ccccn2)c2ccccc21 (stereo not drawn) | -6 | -2 | 32* | 7 | 6 | -17
COc1cc([N+](=O)[O-])ccc1NC(=O)CCN1C(=O)C2C3CCC(C3)C2C1=O (stereo not drawn) | x | 1 | -2 | 5 | x | x
COc1ccc(Cn2c(N)c(C#N)c3nc4ccccc4nc32)cc1 | 31* | 3 | 0 | -9 | -62 | x
CCC(=O)N1CCN=C1SCc1ccccc1 | -6 | -2 | 5.1* | 0 | 3 | -2
O=C(Nc1ccccc1)N(Cc1ccc2c(c1)OCO2)Cc1nc2ccccc2c(=O)[nH]1 | 21* | -1 | -2 | -1 | -9 | 5
COc1ccc(-c2cc(=O)oc3c(C)c(OCc4nn[nH]n4)ccc23)cc1 | -5 | -1 | 0 | 3 | 6 | 4
CSc1nc(SCCO)c2sc3nc(-c4ccco4)c4c(c3c2n1)CC(C)(C)OC4 | 7 | 6.3* | -1 | 8 | -18 | x
CC1CC1C(=O)OCC(=O)NCc1ccc(Cl)cc1Cl (stereo not drawn) | -6 | -1 | 0 | -1 | 6 | x
COc1ccc(NC(=O)C(CC(C)C)NC(=O)c2ccccc2C)cn1 (stereo not drawn) | -3 | -2 | -1 | -10 | 1 | 3
Cc1ccc(-c2csc3ncnc(SCC(=O)Nc4nnc(C)s4)c23)cc1 | -5 | -2 | -1 | -2 | 3 | x
CC(=O)/C(C#N)=C1\NC(=O)C(Cc2ccccc2)S1 (stereo not drawn) | -7 | -1 | 4.9* | 9 | 11 | 7
Cc1nc2c(ccc3nc(NC(=O)Cc4cccc5ccccc45)sc32)s1 | x | 1 | -3 | 9 | x | x
CCOC(=O)N1CCC(NC(=O)C2CCCN(Cc3nc(-c4cccc(Cl)c4)oc3C)C2)CC1 (stereo not drawn) | -2 | -1 | -3 | 25 | 61* | x
O=C(N/N=C/C=C/c1ccccc1)C(O)c1ccccc1 (stereo not drawn) | -5 | -5 | x | 30* | 9 | x
Cc1ccc(OCCN2CCN(C(=O)CCC(=O)Nc3nnc(C(C)C)s3)CC2)cc1 | -3 | -4 | 0 | 5 | 7 | 11
COc1ccc(-c2cnnc(N/N=C/c3ccc(OC)c(OC)c3)n2)cc1 | x | 0 | -5 | 6 | x | x
CCc1nnc(NC(=O)C2CCCN2S(=O)(=O)c2ccc(C)cc2)s1 (stereo not drawn) | -3 | 0 | 6.8* | 1 | 18 | -12
CC(C)(C)n1nnnc1CN1CCN2CCCC2C1 (stereo not drawn) | -3 | 0 | 0 | -11 | -2 | 12
O=C(NC1=NCCS1)C1CC2CCC1C2 (stereo not drawn) | 18* | -2 | -1 | 9 | 14 | -31
Brc1ccc(-c2nc3ncccn3c2NC2CCCCC2)o1 | -4 | -1 | -6 | -3 | -14 | 58*
CC1=NN(c2ccccc2)C(=O)/C1=C\c1ccc(Br)s1 | x | -1 | -4 | 14 | x | x
CC1(C)C(=O)C2(CCCCC2)C(=O)OC1c1cccc([N+](=O)[O-])c1 (stereo not drawn) | x | -1 | 0 | 9 | x | x
